Screening results deposited in PubChem BioAssay by several laboratories.
SKKanGAS inh – S. pyogenes SKKanGAS growth inhibitors in kanamycin, primary screen, streptokinase expression inhibitor project, SKKanGAS strain, BacTiter-Glo luminescence. 6 h. inhibition, % at 7.5 µM. hit rate 1.3% among 300,000. AID 1662, 2009;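 active = mean replicate score, as percent of positive control median, at least 50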;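 also: strain carries kanamycin resistance gene driven by streptokinase promoter and grows in 40 µg/ml kanamycin; loss of luminescence reflects streptokinase promoter inhibition or plain growth inhibition; 0% = median of DMSO wells and 100% = positive control at its reference dose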
NR3A LBD binder – binders of NR3A ligand-binding domain, primary screen, biophysical, differential scanning fluorimetry, uHTS; NR3A LBD differential scanning fluorimetry, Tm shift; 0% = protein alone, 100% = glycine-bound protein; hit rate 2.5% among 340,000; Glutamate receptor ionotropic, NMDA 3A (GRIN3A) ligand-binding domain; Tm shift relative to glycine control, % at 25 µM;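 active = melting temperature shift of at least 10% of the positive control shift, at one fixed dose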
Beta cell apopt – inhibitors of cytokine-induced beta cell apoptosis, primary screen, luminescence. hit rate 0.8% among 300,000. INS-1E cytokine-induced death, ATP luminescence, 48 h; percent of positive-control rescue, neutral wells zero. protection from apoptosis, % (concentration not given with the values);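 active = Every replicate reaches about 75%, or at least half do and their mean reaches it too, limit read from the data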;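 also: 0% = cytokine-treated negative control wells and 100% = positive control rescue; higher means more ATP so stronger rescue from cytokine killing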
MPTP inh – mitochondrial permeability transition pore inhibitors, primary screen, biochemical, isolated mouse mitochondria, absorbance; Ca2+ swelling absorbance, 30 min; inhibition, % at 10 µM; AID 602449, 2012; hit rate 1.4% among 360,000;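 active = inhibition of 50% or more, scaled per plate between neutral and stimulator controls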;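 also: 0% = DMSO wells given calcium and 100% = 1 mM EGTA wells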
Mdm2-MdmX inh – inhibitors of human Mdm2-MdmX association, primary screen, cell-based, luminescence, split luciferase, SaOS-2, uHTS; hit rate 3% among 330,000; SaOS-2 split-luciferase Mdm2/MdmX complementation; Protein Mdm4 (Homo sapiens) + E3 ubiquitin-protein ligase Mdm2 (Homo sapiens), …; AID 485346, 2010; inhibition, % at 8 µM;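 active = inhibition of at least 50% at 8 µM in the primary screen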
Target sequence (O15151 whole entry, looked up): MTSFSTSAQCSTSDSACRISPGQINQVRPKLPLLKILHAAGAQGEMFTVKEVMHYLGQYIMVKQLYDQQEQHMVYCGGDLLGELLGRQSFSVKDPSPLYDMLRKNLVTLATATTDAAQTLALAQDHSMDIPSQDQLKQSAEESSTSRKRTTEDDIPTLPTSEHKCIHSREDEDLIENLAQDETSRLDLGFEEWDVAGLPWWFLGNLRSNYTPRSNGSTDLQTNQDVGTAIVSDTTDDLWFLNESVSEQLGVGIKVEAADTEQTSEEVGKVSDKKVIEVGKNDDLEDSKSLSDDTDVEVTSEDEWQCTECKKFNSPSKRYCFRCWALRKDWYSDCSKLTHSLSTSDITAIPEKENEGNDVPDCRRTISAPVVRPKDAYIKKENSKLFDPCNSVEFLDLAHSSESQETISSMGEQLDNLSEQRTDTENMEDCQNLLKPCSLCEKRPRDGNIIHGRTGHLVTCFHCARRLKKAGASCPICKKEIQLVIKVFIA
Target sequence (Q00987 whole entry, looked up): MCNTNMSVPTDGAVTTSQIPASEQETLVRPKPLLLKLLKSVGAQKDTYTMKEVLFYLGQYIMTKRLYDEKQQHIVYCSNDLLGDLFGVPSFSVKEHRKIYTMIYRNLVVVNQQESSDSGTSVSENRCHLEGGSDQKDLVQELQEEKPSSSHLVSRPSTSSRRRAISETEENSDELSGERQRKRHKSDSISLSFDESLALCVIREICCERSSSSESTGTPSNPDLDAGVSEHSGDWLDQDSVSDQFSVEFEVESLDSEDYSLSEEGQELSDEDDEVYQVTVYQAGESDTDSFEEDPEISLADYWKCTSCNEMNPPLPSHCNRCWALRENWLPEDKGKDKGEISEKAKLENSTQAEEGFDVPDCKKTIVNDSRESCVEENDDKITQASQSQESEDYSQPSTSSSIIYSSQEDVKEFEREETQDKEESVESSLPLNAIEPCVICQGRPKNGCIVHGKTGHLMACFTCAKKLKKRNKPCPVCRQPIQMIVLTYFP
CSC inhib – cancer stem cell viability inhibitors, primary screen, luminescence; cancer stem cell-like cells viability; inhibition, % at 7.5 µM; hit rate 1.1% among 300,000; AID 2717, 2010; in the data active = inhibition above about 75%; tested in HMLE shEcad cells
Mdm2 MdmX conf – Mdm2-MdmX complex disruptors, retested hits, confirmation, luminescence, single concentration; hit rate 55% among 10,000; Mdm2-MdmX binding, luminescent assay; shares compounds with Mdm2-MdmX inh; inhibition, % at 8 µM; in the data active = inhibition above about 40%
FLuc counter – full-length luciferase signal inhibition, confirmation, counter-screen for Mdm2/MdmX interaction inhibitor project, cell-based, single concentration, SaOS-2; shares compounds with Mdm2-MdmX inh; SaOS-2 full-length luciferase counterscreen, luminescence; inhibition, % at 8 µM; hit rate 77% among 6,200;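 active = mean inhibition at 8 µM reaching about 37%, which flags the compound as non-specific, limit read from the data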;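 also: p53-null SaOS-2 cells with luciferase driven by a doxycycline-inducible promoter; compound on cells about two nights before reading with doxycycline added after day one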
Starred values were filed as active, the others as inactive; ? = inconclusive; . = no result shown; + = active, no number. The list is not random: actives were taken first. Their share in the collection is about 6.9%.

SMILES	SKKanGAS inh	NR3A LBD binder	Beta cell apopt	MPTP inh	Mdm2-MdmX inh	CSC inhib	Mdm2 MdmX conf	others
CN(C)CCNC=C(C(=O)Nc1ccc(Cl)cc1Cl)C(=O)Nc1ccc(Cl)cc1Cl	55.5*	12.9*	9.2	11.4	75.5*	77.6*	39.4
NC(=O)Cn1c(=O)n(CCc2ccccc2)c(=O)c2c3c(sc21)CCCC3	-0.3	-0.1	-3.5	-0.9	58.3*	-13.7	1.4
Cc1cc(/C=C(\C#N)C(=O)N2CCOCC2)c(C)n1C1CCCC1	3.6	0.3	1.1	7.7	63.7*	0.2	68.4*	FLuc counter=158.5*
Cc1cc(N2CCN(Cc3cn(C)nc3-c3cccc(Cl)c3)CC2)cc(C)n1	3.0	-5.0	3.1	2.1	61.3*	41.6	62.5*	FLuc counter=42.7*
C#CC(C)(C)NC(=O)c1sccc1Oc1ccc(F)cc1[N+](=O)[O-]	1.1	-1.5	5.9	-0.9	10.9	-3.5	.
COc1ccccc1C(CNC(=O)C(C)Oc1ccc(Br)cc1)N1CCCC1 (stereo not given)	-20.2	.	-3.4	-1.3	-4.7	4.4	.
CCCCc1nc2ccc(S(=O)(=O)O)cc2[nH]1	-4.9	6.9	1.8	1.1	-24.9	1.1	.
CCC1NC(=O)c2ccccc2N1c1cccc(Cl)c1 (stereo not given)	-2.5	-0.4	7.4	12.8	21.2	-3.0	.
Cc1ccccc1OCC(=O)NNC(=O)C1CC(=O)N(c2ccc3c(c2)OCCO3)C1 (stereo not given)	.	-3.0	.	-1.1	21.2	.	.
COc1cc(-c2cc(C(=O)Nc3ccc(C)c(S(=O)(=O)N4CCOCC4)c3)c3ccccc3n2)cc(OC)c1OC	.	-8.0	-19.8	2.7	52.1*	15.2	39.4	FLuc counter=73.0*
COc1ccccc1Nc1nc(N)nc(CN2CCN(Cc3ccccc3)CC2)n1	-18.2	1.5	1.7	0.1	9.2	0.6	.
CCCCOc1ccc(-c2cc(C(=O)NNC(=S)NCC)c3ccccc3n2)cc1	63.0*	17.4*	80.3*	33.5	80.1*	99.7*	74.5*	FLuc counter=127.3*
Cc1ccc(S(=O)(=O)c2c(N)n(CCCN(C)C)c3nc4ccccc4nc23)cc1	4.5	-0.7	.	-3.2	54.0*	.	10.7
CCCCn1cnc2c(c(-c3ccccc3)c(-c3ccccc3)n2Cc2ccco2)c1=N	1.4	-2.5	113.6*	2.6	97.9*	87.3*	73.2*	FLuc counter=59.7*
COc1cc(NS(=O)(=O)c2ccc(C)cc2)c2ncccc2c1	82.0*	-22.6	44.9	1.7	89.1*	37.5	98.5*	FLuc counter=4.9
COc1ccc(/C=C2\SC(=S)N(N3C(=O)CCC3=O)C2=O)cc1O	5.8	5.3	.	1.8	6.7	-13.1	.
Cc1ccc(Nc2nc(N/N=C\c3ccc4c(c3)OCO4)nc(N3CCOCC3)n2)cc1	?	-2.0	2.2	-0.7	64.8*	53.8	57.0*	FLuc counter=78.1*
CC1CC(C)CN(CCCNC(=O)c2ccc3c(c2)N(Cc2ccccc2)C(=O)c2ccccc2S3=O)C1 (stereo not given)	0.3	-1.9	7.4	1.7	64.2*	8.1	40.8*	FLuc counter=69.4*
COc1ccc(CN2C(=O)Cc3c2nc(N)c2c(N)nc(N4CCCCC4)c(C#N)c32)cc1	10.6	.	-0.8	.	-6.0	.	.
Cc1ccccc1Cn1c(CN2CCN(c3ccc(F)cc3)CC2)nc2c1c(=O)n(C)c(=O)n2C	3.6	.	8.1	.	62.1*	58.2	27.6
N#CC1(c2ccc(NC(=O)c3ccccc3)cc2)CCCC1	-1.5	.	11.4	0.7	.	17.5	.
CCOC(=O)C(=O)Nc1ccccc1C(=O)NCc1ccccc1	6.2	-0.8	-4.0	3.6	13.1	-12.3	.
COc1cccc(CN2CC(C(=O)NCCOc3ccccc3)CCC2=O)c1 (stereo not given)	2.1	1.5	3.0	-1.8	17.1	-14.1	.
CC[n+]1c(/C=C2/C=C(C)CC(C)(C)C2)sc2ccc(OC)cc21	3.1	-1.4	-5.1	25.6	54.2*	30.2	27.0	FLuc counter=57.4*
CC(C)NC(=O)C1(C)CCN1Cc1ccc(C(F)(F)F)cc1 (stereo not given)	.	.	.	0.9	.	.	.
SMILES	SKKanGAS inh	NR3A LBD binder	Beta cell apopt	MPTP inh	Mdm2-MdmX inh	CSC inhib	Mdm2 MdmX conf	others
CCCOc1ccccc1/C=C1\SC(N2CCCCC2)=NC1=O	-2.3	0.0	.	-0.2	85.5*	24.4	61.8*	FLuc counter=63.9*
CCOCCOC(=O)c1[nH]c2c(c1C)C(=O)CC(c1ccccc1)C2 (stereo not given)	-4.9	.	41.6	-0.1	50.1*	55.1	55.8*	FLuc counter=95.7*
COc1ccc(/C=N/NC(=O)c2cccc(Br)c2)cc1Cn1cc(Cl)cn1	10.4	-23.5	1.2	3.8	59.7*	.	49.7*	FLuc counter=67.1*
O=C(N/N=C(\Cc1ncc[nH]1)c1ccccc1)c1ccccc1	9.3	.	46.0	.	76.1*	19.9	52.6*	FLuc counter=24.8
Cc1cc(N2CCOCC2)n2ncc(-c3ccc(Cl)cc3)c2n1	-3.4	6.2	-2.5	-0.1	62.1*	21.4	73.5*	FLuc counter=194.6*
CCc1ccc(Nc2nc(N)nc(CSc3nnnn3-c3ccccc3)n2)cc1	-2.9	3.5	-8.4	-0.4	59.5*	23.3	62.5*	FLuc counter=47.7*
CCOC(=O)c1[nH]c2c(c1C)C(=O)CC(c1ccc(F)cc1)C2 (stereo not given)	-1.5	-0.2	37.4	1.2	58.9*	59.9	54.0*	FLuc counter=63.3*
COc1cc(/C=N/n2cnc3scc(-c4cccs4)c3c2=O)cc(OC)c1OC	20.5	-1.3	7.6	0.1	61.3*	54.9	35.5
Oc1ccc2ccccc2c1/C=N/Nc1nnc(-c2ncc[nH]2)c2ccccc12	97.4*	21.3*	106.6*	11.8	81.4*	100.1*	83.0*	FLuc counter=54.9*
CC(=O)NNC(=S)NC(=O)c1cccc([N+](=O)[O-])c1	0.8	2.1	.	-0.8	21.2	1.5	.
C=CCOc1cccc(CNc2cccc(C(=O)O)c2)c1	-0.6	-1.0	-2.8	1.7	-23.1	.	.
COc1ccc(CCN2CC(=O)NC(=O)C2)cc1OC	.	.	.	-0.9	.	.	.
COc1ccc(C2c3ccc4ccccc4c3Oc3ncn(CCN4CCOCC4)c(=N)c32)cc1OC (stereo not given)	-1.9	0.8	.	-4.7	69.3*	.	46.6*	FLuc counter=66.7*
